Laboratory results as given in the supplement of paper PMC6555819.

Key:
Assay in all cases: PBM binding z-score (relative to random genomic background probes); higher = stronger binding; sequences stand for … in GC…GCGATTGACAGCGTAGAATGAAGG
[1] = system: FXR:RXRa (NR concentration 270 nM, RXRa partner concentration 90 nM)
Procedure, shortened: (§1)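 Each nuclear receptor dimer, without ligand, was incubated for 1 h on custom Agilent 4×180K protein-binding microarrays. Binding was detected with antibodies against each partner (one per run), and scanned fluorescence was regression-normalized. The binding z-scores are referenced to random human genomic background probes.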

[2] = system: LXRa:RXRa (NR concentration 270 nM, RXRa partner concentration 90 nM)
Procedure, shortened: as §1

[3] = system: LXRa homodimer (NR concentration 270 nM)
Procedure, shortened: as §1

[4] = system: LXRb:RXRa (NR concentration 270 nM, RXRa partner concentration 90 nM)
Procedure, shortened: as §1

[5] = system: LXRb homodimer (NR concentration 270 nM)
Procedure, shortened: as §1

[6] = system: PPARa:RXRa (NR concentration 270 nM, RXRa partner concentration 90 nM)
Procedure, shortened: as §1

[7] = system: PPARg:RXRa (NR concentration 180 nM, RXRa partner concentration 90 nM)
Procedure, shortened: as §1

[8] = system: PPARg:RXRa 270nM:90nM, anti-RXR (NR concentration 270 nM, RXRa partner concentration 90 nM)
Procedure, shortened: as §1

[9] = system: PPARg:RXRa 30nM:10nM, anti-RXR (NR concentration 30 nM, RXRa partner concentration 10 nM)
Procedure, shortened: as §1

[10] = system: PPARg:RXRa 90nM:30nM, anti-RXR (NR concentration 90 nM, RXRa partner concentration 30 nM)
Procedure, shortened: as §1

[11] = system: PPARg:RXRa DBDmut IVT, anti-RXR (DBD mutation: RXRa K156A/R161A, NR concentration 270 nM, RXRa partner concentration 90 nM)
Procedure, shortened: as §1

[12] = system: PPARg:RXRa IVT, anti-PPARg (NR concentration 270 nM, RXRa partner concentration 90 nM)
Procedure, shortened: as §1

[13] = system: PPARg DBDmut:RXRa IVT, anti-PPARg (DBD mutation: PPARg1 K132A/R137A, NR concentration 270 nM, RXRa partner concentration 90 nM)
Procedure, shortened: as §1

[14] = system: PPARg DBDmut IVT, anti-PPARg (DBD mutation: PPARg1 K132A/R137A, NR concentration 270 nM)
Procedure, shortened: as §1

[15] = system: PPARg homodimer (NR concentration 180 nM)
Procedure, shortened: as §1

[16] = system: PXR:RXRa (NR concentration 270 nM, RXRa partner concentration 90 nM)
Procedure, shortened: as §1

[17] = system: PXR homodimer (NR concentration 270 nM)
Procedure, shortened: as §1

[18] = system: RARa:RXR (NR concentration 270 nM, RXRa partner concentration 90 nM)
Procedure, shortened: as §1

[19] = system: RARa homodimer (NR concentration 270 nM)
Procedure, shortened: as §1

[20] = system: RARb:RXRa (NR concentration 270 nM, RXRa partner concentration 90 nM)
Procedure, shortened: as §1

Sequence | PBM binding z-score [1] | PBM binding z-score [2] | PBM binding z-score [3] | PBM binding z-score [4] | PBM binding z-score [5] | PBM binding z-score [6] | PBM binding z-score [7] | PBM binding z-score [8] | PBM binding z-score [9] | PBM binding z-score [10] | PBM binding z-score [11] | PBM binding z-score [12] | PBM binding z-score [13] | PBM binding z-score [14] | PBM binding z-score [15] | PBM binding z-score [16] | PBM binding z-score [17] | PBM binding z-score [18] | PBM binding z-score [19] | PBM binding z-score [20]
ATCTCTAGGTAAGCAAGTTCAGTGAATGCCGAAC | 0.021 | 0.323 | 0.32 | -0.00291 | 0.392 | 0.496 | 0.0727 | 0.538 | 0.367 | 0.23 | 1.64 | 1.7 | 0.134 | -0.0297 | 0.55 | 1.37 | 1.12 | 0.257 | 0.268 | 0.858
ATACCAAGGTGATCGTGAGGCCGTTGATACTAAC | 0.369 | 0.246 | -0.0793 | 0.0516 | -0.198 | 0.139 | 0.361 | 0.165 | 0.0132 | 0.0891 | 0.533 | 1.06 | 0.198 | 0.471 | 0.381 | 0.595 | 0.275 | 1.03 | -0.0475 | 0.735
TCTCGGAGGACACGAAATGTCAGAGCTCGACATC | 0.755 | 0.358 | -0.2 | 0.313 | -0.55 | 0.168 | 0.208 | 1.09 | 2.37 | 1.62 | 1.31 | -0.0738 | 0.273 | -0.287 | -0.365 | -0.0137 | -0.515 | 0.332 | -0.679 | 1.56
TAGCCTAGGTCATGGGCAAGTATACCACGCGAAC | 4.43 | 3.35 | 0.241 | 2.46 | -0.306 | 4.37 | 3.93 | 3.3 | 0.879 | 2.22 | 1.64 | 3.48 | -0.144 | 0.186 | 1.13 | 1.51 | -0.303 | 2.48 | -0.000605 | 4.09
ACTAGTTGGTCAGCTGCGGTCACACACAATTCGG | 0.216 | 0.737 | 1.43 | 0.671 | 0.37 | 0.527 | 0.606 | 0.528 | -0.0871 | 0.128 | 1.11 | 1.54 | 0.929 | 0.572 | 0.275 | 1.27 | 0.281 | 1.42 | 0.564 | 2.26
GCTTGTAGATCAAGGTTAACAAAGACTAAGCTAA | 0.151 | 1.17 | -0.222 | 0.96 | -0.488 | 1.91 | 2.04 | 3.12 | 0.936 | 2.61 | 1.56 | 1.61 | -0.0951 | 0.163 | 0.0842 | 0.565 | 0.265 | 1.07 | -0.205 | 1.04
GGAACGAGGGCATTCGAGTTGATACCATGGCGAT | 0.529 | 1.7 | -0.438 | 0.458 | -0.357 | 1.44 | 1.06 | 0.855 | -0.156 | 0.405 | 3.16 | 2.33 | 1.32 | -0.701 | 0.6 | 4.1 | 1.75 | 2.07 | -0.391 | 1.93
AGAATGAGGTTATTAAGATCAGGGAGTTGCGGTC | 1.77 | 1.34 | 0.175 | 1.29 | 0.183 | 2.49 | 1.37 | 2.07 | 0.61 | 1.5 | 3.18 | 2.67 | 0.214 | 0.57 | 0.895 | 1.46 | 0.973 | 1.44 | 0.946 | 1.4
CGTCCAAGGTCAAAGGCCAGTGAAGAGATGACGG | 7.32 | 5.28 | 0.422 | 3.87 | 0.919 | 6.01 | 6.49 | 6.54 | 3.55 | 5.57 | 3.42 | 4.02 | 0.425 | 0.106 | 3.37 | 4.39 | 0.655 | 5.25 | 0.426 | 5.29
CCAGACAAGTGAAAGGTAACTCAGTCTGGTACGC | -0.0838 | 0.254 | -0.234 | 0.206 | -0.315 | 1.07 | 1.42 | 2.61 | 0.692 | 1.77 | -0.0186 | 0.0117 | -0.187 | -0.255 | 0.888 | 0.0621 | -0.0763 | 0.166 | 0.124 | 0.247
ATATGTACGTTATCGGGTCATTCAGTTTGCGCAT | 2.05 | 2.01 | 1.02 | 2.32 | 1.03 | 2.67 | 1.3 | 1.35 | 0.0555 | 0.972 | 1.03 | 2.37 | 1.71 | 1.76 | 1.32 | 3.32 | 7.47 | 3.02 | 0.585 | 1.93
CCTTACGAGTCACTCCAGGTTATAGCATCGGAGT | 1.35 | 4.98 | 1.69 | 1.55 | 0.939 | 0.751 | 0.539 | 0.0713 | -0.0643 | -0.0945 | 0.574 | 0.424 | 0.623 | 0.364 | 1.41 | 1.2 | 1.12 | 0.999 | 1.56 | 0.664
GCAGACAGGTGATACGCAGGTAACTCAGGGTGGC | -0.378 | -0.342 | -0.563 | -0.687 | -1.16 | -0.129 | 0.508 | -0.512 | -0.33 | -0.762 | -0.192 | -0.471 | -0.737 | -0.846 | -0.0293 | -0.424 | -0.57 | 0.0928 | -0.408 | -0.253
